Measured values from PubChem BioAssay (NCATS).
Inconclusive results are not listed. Unmarked numbers belong to inactive results. Activity calls are given as the source filed them. The call rests on the fitted dose curve; in most records, active means well fitted cell-killing curve with a large enough effect; inconclusive means small, poorly fitted or top-dose-only effect, or effect the other way; inactive means no such curve, though single readings can be large or run the other way.

Assay: Quantitative High-Throughput drug screen in 47 multiple myeloma cell lines against the NCATS MIPE library collection: LP1_DSMZ cell viability assay (AID 1918982); further: nearly all actives have a fitted effect of over 35% in size
Settings: LP1 myeloma viability, CellTiter-Glo ATP luminescence, 48 h; series mostly up to 45.8 µM; viability (% of control): at the top concentration
Text: PI: Beverly A. Mock Ph.D.
Laboratory of Cancer Biology and Genetics,
Center for Cancer Research, National Cancer Institute,
National Institute of Health, Bethesda, Maryland
Drug resistance and disease progression are common in multiple myeloma (MM) patients, underscoring the need for new therapeutic combinations. […] We hypothesized that effective combinations would reduce MYC expression and enhance p16 activity. […] These preclinical data identify potentially useful drug combinations for evaluation in drug-resistant MM and reveal potential mechanisms of combined drug sensitivity.
Described herein is the primary MIPE qHTS used to cherrypick compounds. Validated compounds were then further tested for potential synergistic activiy.
[1] Peat TJ, Gaikwad SM, Dubois W, Gyabaah-Kessie N, Zhang S, Gorjifard S, Phyo Z, Andres M, Hughitt VK, Simpson RM, Miller MA, Girvin AT, Taylor A, Williams D, D'Antonio N, Zhang Y, Rajagopalan A, Flietner E, Wilson K, Zhang X, Shinn P, Klumpp-Thomas C, McKnight C, Itkin Z, Chen L, Kazandijian D, Zhang J, Michalowski AM, Simmons JK, Keats J, Thomas CJ, Mock BA. Drug combinations identified by high-throughput screening promote cell cycle transition and upregulate Smad pathways in myeloma. Cancer Lett. 2023 Aug 1;568:216284. doi: 10.1016/j.canlet.2023.216284. Epub 2023 Jun 24. PMID: 37356470; PMCID: PMC10408729.
SEQUENCE No. (e.g., 1, 2, 3, etc.); […] (e.g., Cells, Incubation, Reagent, etc.); VALUE and DESCRIPTION.
1; Cells; 5 uL; white, solid bottom 1536-well Greiner assay plate.
2; Compounds; 23 nL; Kalypsis pin tool (Wako USA) equipped with a 1536-well pin head to transfer to the assay plates.
3; Incubation; 48 hours; 37C incubation.
4; Reagent;5uL; CellTiter Glo (Promega).
5; Detector; 425V; Luminescence; Viewlux PerkinElmer.
NOTES (numbers refer to Sequence numbers above)
1. The cell-based screening methods employed in this study were like those previously published. Briefly, the corresponding myeloma cell lines were screened in 1,536-well plates with 500 cells, 5-uL per well for inhibition of cell viability (assessed by measuring ATP levels with CellTiterGlo).
2. NCATS MIPE 4.0 library of approved and investigational drugs were added using the Kalypsis pin tool. Wells treated with DMSO only for 100% viability and media only for 0% viability were used as controls.
3. The assay plates were covered and incubated for 48 hours in a 37C, 5% CO2 incubator with controlled humidity.
4. After 48 hours, CellTilter-GloTM luminescent substrate mix (Promega) reagent was added to the assay plate and plates we incubated for 5 min at room temperature.
5. Signal was measured as median relative luminescence units on a ViewLux (PerkinElmer) multiplate reader.
[1] Heske CM, Davis MI, Baumgart JT, Wilson K, Gormally MV, Chen L, Zhang X, Ceribelli M, Duveau DY, Guha R, Ferrer M, Arnaldez FI, Ji J, Tran HL, Zhang Y, Mendoza A, Helman LJ, Thomas CJ. Matrix Screen Identifies Synergistic Combination of PARP Inhibitors and Nicotinamide Phosphoribosyltransferase (NAMPT) Inhibitors in Ewing Sarcoma. Clin Cancer Res. 2017 Dec 1;23(23):7301-7311. doi: 10.1158/1078-0432.CCR-17-1121. Epub 2017 Sep 12. PMID: 28899971; PMCID: PMC6636827.
Potency means the concentration at half of the fitted maximal effect.

Row | Compound | Potency | viability (% of control)
1 | Cc1ccc(S(=O)(=O)N[C@@H](Cc2ccccc2)C(=O)CCl)cc1 | 20.9 µM (active) | 
2 | NCCCC(O)(P(=O)(O)O)P(=O)(O)O |  | 111%
3 | COc1nc(N)nc2c1ncn2[C@@H]1O[C@H](CO)[C@@H](O)[C@@H]1O |  | 82.3%
4 | CC(C(=O)O)c1ccc2c(c1)CC(=O)c1ccccc1S2 (stereo not given) |  | 104%
5 | CCCc1cc(C(N)=S)ccn1 |  | 102%
6 | CC(C)C1CCC(C(=O)N[C@H](Cc2ccccc2)C(=O)O)CC1 (stereo not given in full) |  | 92.2%
7 | Cc1cccc(Nc2ccncc2S(=O)(=O)NC(=O)NC(C)C)c1 |  | 105%
8 | O=C(O)CSCC(=O)NC1CCSC1=O (stereo not given) |  | 98.6%
9 | CCCOc1ccc(C(=O)OCCN(CC)CC)cc1N |  | 67%
10 | CC(C)NCC(O)c1ccc(NS(C)(=O)=O)cc1 (stereo not given) |  | 110%
11 | N[C@@H](C(=O)N[C@@H]1C(=O)N2C(C(=O)O)=C(Cl)CS[C@H]12)c1ccccc1 |  | 104%
12 | CC(=O)[C@H]1CC[C@H]2[C@@H]3CC=C4C[C@@H](O)CC[C@]4(C)[C@H]3CC[C@]12C |  | 103%
13 | CCOC(=O)[C@H](CCc1ccccc1)N[C@H]1CCc2ccccc2N(CC(=O)O)C1=O | 20.9 µM (active) | 
14 | CC(N)C12CC3CC(CC(C3)C1)C2 (stereo not given) |  | 92.9%
15 | COc1cc(NCc2ccc3nc(N)nc(N)c3c2C)cc(OC)c1OC | 1.48 µM (active) | 
16 | CC(=O)CC(c1ccccc1)c1c(O)c2ccccc2oc1=O (stereo not given) |  | 98%
17 | COc1ccc2c(c1)c(CC(=O)OCC(=O)O)c(C)n2C(=O)c1ccc(Cl)cc1 |  | 99.3%
18 | Cc1noc(NS(=O)(=O)c2ccc(N)cc2)c1C |  | 113%
19 | COc1cc2ncnc(Nc3cccc(Cl)c3)c2cc1OC |  | 100%
20 | CNC1CCCN(c2c(F)cc3c(=O)c(C(=O)O)cn(C4CC4)c3c2OC)C1 (stereo not given) |  | 112%

Row | Compound | Potency | viability (% of control)
21 | NC(=O)c1cccnc1 |  | 108%
22 | C[C@@H](NCCCc1cccc(C(F)(F)F)c1)c1cccc2ccccc12 |  | 108%
23 | COC(=O)Nc1nc2ccc(C(=O)c3ccccc3)cc2[nH]1 | 1.87 µM (active) | 
24 | NC(=O)c1ccc2[nH]ccc2c1 |  | 87.8%
25 | O=C(O)c1cccnc1 |  | 104%
26 | CN(CCOc1ccc(CC2SC(=O)NC2=O)cc1)c1ccccn1 (stereo not given) |  | 92.2%
27 | CC[C@H](NC(C)C)[C@H](O)c1ccc(O)c2[nH]c(=O)ccc12 |  | 100%
28 | CCN[C@H]1C[C@H](C)S(=O)(=O)c2sc(S(N)(=O)=O)cc21 |  | 102%
29 | Cc1nnc(C(=O)NC(C)(C)c2nc(C(=O)NCc3ccc(F)cc3)c(O)c(=O)n2C)o1 |  | 111%
30 | CC1=CC(=O)c2ccccc2C1=O | 23.5 µM (active) | 
31 | CN(C)CCc1c[nH]c2ccc(CS(=O)(=O)N3CCCC3)cc12 |  | 75%
32 | Nc1nc(N)nc(-c2cc(Cl)ccc2Cl)n1 |  | 102%
33 | CCOc1cc(N)c(Cl)cc1C(=O)NCC1CN(Cc2ccc(F)cc2)CCO1 (stereo not given) |  | 105%
34 | NC(=O)c1cccc(N)c1 |  | 110%
35 | COc1cc2nc(N3CCCN(C)CC3)nc(NC3CCN(Cc4ccccc4)CC3)c2cc1OC | 4.69 µM (active) | 
36 | CNCC[C@H](Oc1cccc2ccccc12)c1cccs1 | 18.7 µM (active) | 
37 | CC1=C(C(=O)O)N2C(=O)[C@@H](NC(=O)C(N)c3ccccc3)[C@H]2SC1 (stereo not given in full) |  | 119%
38 | CCN(CC)CCn1c(=O)c(Cc2ccc(OC)cc2)nc2ccccc21 |  | 89.5%
39 | CCc1c2c(nc3ccc(OC(=O)N4CCC(N5CCCCC5)CC4)cc13)-c1cc3c(c(=O)n1C2)COC(=O)[C@]3(O)CC | 0.59 µM (active) | 
40 | CNC(=O)c1cc(Oc2ccc(NC(=O)Nc3ccc(Cl)c(C(F)(F)F)c3)cc2)ccn1 | 20.9 µM (active) | 
